Laboratory results taken from PubChem BioAssay AID1159580 (chemical genetic matrix, 2015).
Screen size: about 5,500 compounds; about 2,000 (36%) were called active. Inconclusive results (about 18%) are left out. No stated cut-off is given here; in the data, active means normalized growth mostly below about 0.91 (no sharp cut-off); inconclusive means no clear call, values can overlap the other calls; inactive means mostly above about 0.92. The list shows a part of the results.

Assay: chemical genetic growth profiling, strain panel (AID 1159580);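 further: tested at 20 µM; growth read once vehicle control cultures reached saturation at 30 °C; 1 = growth at the plate median or of vehicle wells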
Settings: S. cerevisiae deletion strains, growth OD

Measured: normalized growth

C=C1C2=CC(=O)O[C@@H](c3ccoc3)[C@]2(C)CCC1[C@@]1(C)C=CC(=O)C(C)(C)[C@@H]1CC(=O)OC (stereo partly drawn)
inactive: locus YAL021C, strain ccr4, stronger effect = lower value 1.04 | locus YAL026C, strain drs2, stronger effect = lower value 0.996 | locus YAL030W, strain snc1, stronger effect = lower value 0.998 | locus YBL061C, strain skt5, stronger effect = lower value 0.999 | locus YBR009C, strain hhf1, stronger effect = lower value 1.02 | locus YBR021W, strain FUR4, stronger effect = lower value 0.989 | locus YBR023C, strain chs3, stronger effect = lower value 1.01 | locus YBR171W, strain sec66, stronger effect = lower value 0.983 | locus YBR229C, strain ROT2, stronger effect = lower value 1 | locus YBR231C, strain swc5, stronger effect = lower value 0.982 | locus YBR279W, strain paf1, stronger effect = lower value 1 | locus YCL011C, strain gbp2, stronger effect = lower value 1.01 | locus YCL016C, strain dcc1, stronger effect = lower value 1.04 | locus YCL029C, strain bik1, stronger effect = lower value 0.983 | locus YCL061C, strain MRC1, stronger effect = lower value 1.01 | locus YCL069W, strain vba3, stronger effect = lower value 0.984 | locus YCR088W, strain abp1, stronger effect = lower value 0.982 | locus YDL005C, strain med2, stronger effect = lower value 0.996 | locus YDL035C, strain GPR1, stronger effect = lower value 0.991 | locus YDL040C, strain nat1, stronger effect = lower value 0.999 | locus YDL074C, strain BRE1, stronger effect = lower value 1.02 | locus YDL101C, strain DUN1, stronger effect = lower value 1.01 | locus YDL185W, strain tfp1, stronger effect = lower value 0.988 | locus YDL192W, strain arf1, stronger effect = lower value 0.999 | locus YDR001C, strain nth1, stronger effect = lower value 0.994 | locus YDR069C, strain doa4, stronger effect = lower value 0.991 | locus YDR101C, strain arx1, stronger effect = lower value 0.958 | locus YDR137W, strain rgp1, stronger effect = lower value 0.999 | locus YDR150W, strain NUM1, stronger effect = lower value 1.01 | locus YDR159W, strain sac3, stronger effect = lower value 0.953 | locus YDR162C, strain NBP2, stronger effect = lower value 1 | locus YDR195W, strain ref2 0.95 | locus YDR297W, strain sur2, stronger effect = lower value 0.988 | locus YDR318W, strain mcm21, stronger effect = lower value 1.01 | locus YDR334W, strain swr1, stronger effect = lower value 0.982 | locus YDR335W, strain msn5, stronger effect = lower value 0.997 | locus YDR388W, stronger effect = lower value 1 | locus YDR392W, strain spt3, stronger effect = lower value 1.03 | locus YDR502C, strain sam2, stronger effect = lower value 0.988 | locus YEL003W, strain gim4, stronger effect = lower value 0.994 | locus YEL037C, strain rad23, stronger effect = lower value 1 | locus YEL061C, strain CIN8 (second series), stronger effect = lower value 0.978 | locus YER015W, strain faa2, stronger effect = lower value 1.01 | locus YER016W, strain bim1, stronger effect = lower value 0.985 | locus YER110C, stronger effect = lower value 0.997 | locus YER111C, strain swi4, stronger effect = lower value 0.986 | locus YER155C, strain BEM2 (second series), stronger effect = lower value 1.02 | locus YER155C, strain BEM2, stronger effect = lower value 0.982 | locus YER167W, strain BCK2, stronger effect = lower value 1 | locus YFR010W, strain ubp6, stronger effect = lower value 0.972 | locus YGL078C, strain dbp3, stronger effect = lower value 0.999 | locus YGL086W, strain mad1, stronger effect = lower value 0.999 | locus YGL167C, strain pmr1, stronger effect = lower value 1.01 | locus YGL173C, strain kem1, stronger effect = lower value 0.99 | locus YGL227W, strain vid30, stronger effect = lower value 0.992 | locus YGL240W, strain doc1, stronger effect = lower value 0.994 | locus YGL248W, strain PDE1, stronger effect = lower value 1.01 | locus YGL253W, strain hxk2, stronger effect = lower value 0.937 | locus YGR078C, strain PAC10, stronger effect = lower value 1.01 | locus YGR135W, strain pre9, stronger effect = lower value 1.01 | locus YGR252W, strain gcn5, stronger effect = lower value 0.976 | locus YHR013C, strain ard1, stronger effect = lower value 1.01 | locus YHR027C, strain rpn1, stronger effect = lower value 0.976 | locus YHR079C, strain IRE1 (second series), stronger effect = lower value 0.985 | locus YHR094C, strain hxt1, stronger effect = lower value 0.996 | locus YHR129C, strain ARP1, stronger effect = lower value 1.01 | locus YHR142W, strain chs7, stronger effect = lower value 1.01 | locus YHR200W, strain rpn10, stronger effect = lower value 1 | locus YIL066C, strain RNR3, stronger effect = lower value 1.01 | locus YIL073C, strain SPO22, stronger effect = lower value 1.02 | locus YIL125W, strain kgd1, stronger effect = lower value 0.995 | locus YIR030C, strain dcg1, stronger effect = lower value 1 | locus YJL092W, strain hpr5, stronger effect = lower value 0.984 | locus YJL095W, strain BCK1 (second series), stronger effect = lower value 0.986 | locus YJL095W, strain BCK1, stronger effect = lower value 1.02 | locus YJL115W, strain asf1, stronger effect = lower value 0.999 | locus YJL129C, strain trk1, stronger effect = lower value 0.99 | locus YJL134W, strain LCB3, stronger effect = lower value 0.997 | locus YJL154C, strain vps35, stronger effect = lower value 0.995 | locus YJL164C, strain tpk1, stronger effect = lower value 1.02 | locus YJL166W, strain qcr8, stronger effect = lower value 0.996 | locus YJL168C, strain set2, stronger effect = lower value 1 | locus YJL187C, strain SWE1 (second series), stronger effect = lower value 1.01 | locus YJL187C, strain SWE1, stronger effect = lower value 0.99 | locus YJR075W, strain HOC1, stronger effect = lower value 0.993 | locus YKL009W, strain mrt4, stronger effect = lower value 0.976 | locus YKL068W, stronger effect = lower value 0.997 | locus YKL085W, strain MDH1 (second series), stronger effect = lower value 0.992 | locus YKL085W, strain MDH1, stronger effect = lower value 0.992 | locus YKL160W, strain elf1, stronger effect = lower value 1.06 | locus YKR001C, strain vps1, stronger effect = lower value 0.998 | locus YKR026C, strain gcn3, stronger effect = lower value 0.976 | locus YKR091W, strain srl3, stronger effect = lower value 0.994 | locus YLL001W, strain dnm1, stronger effect = lower value 0.99 | locus YLL026W, stronger effect = lower value 0.989 | locus YLL041C, strain sdh2, stronger effect = lower value 0.987 | locus YLR027C, strain aat2, stronger effect = lower value 0.978 | locus YLR039C, strain RIC1, stronger effect = lower value 1.05 | locus YLR058C, strain SHM2, stronger effect = lower value 1.01 | locus YLR102C, strain apc9, stronger effect = lower value 1 | locus YLR221C, strain rsa3, stronger effect = lower value 0.987 | locus YLR258W, strain gsy2, stronger effect = lower value 1.02 | locus YLR262C, strain YPT6 (second series), stronger effect = lower value 0.997 | locus YLR262C, strain YPT6, stronger effect = lower value 1.08 | locus YLR268W, strain sec22, stronger effect = lower value 0.996 | locus YLR320W, strain mms22, stronger effect = lower value 1.01 | locus YLR342W, strain FKS1 (second series), stronger effect = lower value 1.01 | locus YLR342W, strain FKS1, stronger effect = lower value 0.995 | locus YLR357W, strain rsc2, stronger effect = lower value 1.03 | locus YLR370C, strain arc18, stronger effect = lower value 0.97 | locus YLR371W, strain rom2, stronger effect = lower value 0.998 | locus YLR384C, strain iki3, stronger effect = lower value 1 | locus YLR418C, strain cdc73, stronger effect = lower value 1.01 | locus YML016C, strain PPZ1, stronger effect = lower value 0.998 | locus YML032C, strain rad52, stronger effect = lower value 0.984 | locus YML120C, strain ndi1, stronger effect = lower value 1.02 | locus YML124C, strain tub3, stronger effect = lower value 0.997 | locus YMR058W, strain fet3, stronger effect = lower value 1 | locus YMR078C, strain ctf18, stronger effect = lower value 1 | locus YMR125W, strain sto1, stronger effect = lower value 1 | locus YMR129W, stronger effect = lower value 0.991 | locus YMR205C, strain PFK2, stronger effect = lower value 1.07 | locus YMR223W, strain ubp8, stronger effect = lower value 0.989 | locus YMR231W, strain pep5, stronger effect = lower value 0.973 | locus YMR307W, strain GAS1, stronger effect = lower value 1.03 | locus YNL067W, strain RPL9B, stronger effect = lower value 1 | locus YNL071W, strain lat1, stronger effect = lower value 0.996 | locus YNL209W, strain ssb2, stronger effect = lower value 1.03 | locus YNL233W, strain BNI4, stronger effect = lower value 1.01 | locus YNL248C, strain rpa49, stronger effect = lower value 0.966 | locus YNL250W, strain rad50, stronger effect = lower value 0.997 | locus YNL271C, strain bni1, stronger effect = lower value 0.995 | locus YNL298W, strain CLA4, stronger effect = lower value 0.988 | locus YNL307C, strain MCK1, stronger effect = lower value 1 | locus YNL322C, strain KRE1 (second series), stronger effect = lower value 0.995 | locus YNL322C, strain KRE1, stronger effect = lower value 0.995 | locus YNR049C, strain mso1, stronger effect = lower value 0.99 | locus YNR052C, strain pop2, stronger effect = lower value 1.01 | locus YOL012C, strain htz1 1.06 | locus YOL147C, strain pex11, stronger effect = lower value 0.996 | locus YOR001W, strain rrp6, stronger effect = lower value 0.947 | locus YOR061W, strain CKA2, stronger effect = lower value 0.994 | locus YOR069W, strain VPS5, stronger effect = lower value 1 | locus YOR070C, strain gyp1, stronger effect = lower value 1 | locus YOR080W, strain dia2, stronger effect = lower value 0.983 | locus YOR083W, strain WHI5, stronger effect = lower value 1.06 | locus YOR106W, strain vam3, stronger effect = lower value 1.03 | locus YOR136W, strain idh2, stronger effect = lower value 0.993 | locus YOR144C, strain elg1, stronger effect = lower value 0.995 | locus YOR184W, strain ser1, stronger effect = lower value 0.992 | locus YOR265W, strain rbl2, stronger effect = lower value 0.984 | locus YOR270C, strain vph1, stronger effect = lower value 0.991 | locus YOR290C, strain snf2, stronger effect = lower value 1.06 | locus YOR316C, strain cot1, stronger effect = lower value 0.95 | locus YPL051W, strain arl3, stronger effect = lower value 0.985 | locus YPL078C, strain atp4, stronger effect = lower value 1.05 | locus YPL106C, strain sse1, stronger effect = lower value 1.08 | locus YPL240C, strain hsp82, stronger effect = lower value 0.992 | locus YPR119W, strain clb2, stronger effect = lower value 1 | locus YPR141C, strain kar3, stronger effect = lower value 0.999 | locus YPR163C, strain tif3, stronger effect = lower value 0.991 | locus YPR167C, strain met16, stronger effect = lower value 0.992 | strain wtn01, stronger effect = lower value 0.978
